# The list is not random: actives were taken first. Their share in the collection is about 0.7%.
# MKP-1 inh: inhibitors of human MKP-1 phosphatase; hit rate 0.15% among 65,000; P28562; recombinant MKP-1, OMFP hydrolysis fluorescence; inhibition, %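 (compounds tested at a single concentration somewhere between 10 and 100 µM)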;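 active means inhibition above about 50%, limit read from the data; inconclusive means inhibition over screen mean plus 3 SD, below that limit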;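 further: 0% = DMSO max control wells and 100% = wells with enzyme stopped by NaOH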
# HePTP inhibitor: human HePTP phosphatase inhibition; recombinant HePTP phosphatase activity, OD absorbance; inhibition, % at 20 µM; hit rate 0.64% among 110,000; in the data active means inhibition above about 50%; inconclusive means no clear call, values can overlap the other calls;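 further: plate controls were vehicle for no effect and reference inhibitor for full effect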
# Target sequence (P35236 whole entry, looked up): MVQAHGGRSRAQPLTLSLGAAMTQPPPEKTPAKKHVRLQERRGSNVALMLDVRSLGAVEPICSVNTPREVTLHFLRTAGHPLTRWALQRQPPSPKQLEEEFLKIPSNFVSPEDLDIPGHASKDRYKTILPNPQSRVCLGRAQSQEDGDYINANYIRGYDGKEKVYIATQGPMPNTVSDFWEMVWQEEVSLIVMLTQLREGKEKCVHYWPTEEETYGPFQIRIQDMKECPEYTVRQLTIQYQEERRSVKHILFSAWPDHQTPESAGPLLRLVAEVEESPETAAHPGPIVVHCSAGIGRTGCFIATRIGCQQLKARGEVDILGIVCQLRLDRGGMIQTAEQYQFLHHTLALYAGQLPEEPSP
# Cdc25B inh: inhibitors of human Cdc25B phosphatase. AID 368. recombinant Cdc25B, OMFP fluorescence Ex485/Em525. inhibition, %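 (compounds tested at 10 µM final in the well)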. P30305. hit rate 0.1% among 65,000; in the data active means inhibition above about 50%
# * hit, by the source's call; u = inconclusive; x = no result given.
SMILES,MKP-1 inh,HePTP inhibitor,Cdc25B inh
CCc1ccc(NC(=O)c2c(-c3c(Cl)cccc3Cl)noc2C)cc1,x,-4,x
CC1(C)C2CC3C(C)(O)C(c4ccccc4)P(=O)(Cc4ccccc4)C3(C)CC21 (configuration not stated),x,-4,x
CC1CCCN(C(=O)Nc2ccc(F)cc2)C1 (configuration not stated),x,-12,x
Cc1ccc(-c2ccccc2)n1-c1cccc(C(=O)O)c1,x,3,x
O=C(N/N=C/c1ccc2c(c1)OCO2)c1ccccn1,x,5,x
CCOC(=O)c1c(NC(=S)Nc2ccccc2)sc2c1CCN(Cc1ccccc1)C2,x,-14,x
O=C(NC(=S)NC1CCSC1=O)c1ccc(Cl)cc1Cl (configuration not stated),x,6,x
O=[N+]([O-])c1ccc2nc(SCCc3ccccc3)sc2c1,x,9,x
O=C(O)CCCCCN1C(=O)C(=O)/C(=C(/O)c2ccc(Cl)cc2)C1c1ccc2c(c1)OCO2 (configuration not stated),x,-6,x
Cc1ccc(-c2ccccc2)n1-c1ccc(O)c(C(=O)O)c1,x,96*,x
CCOc1ccc(C(=O)Nc2ccc3oc(-c4ccccc4F)nc3c2)cc1Cl,x,3,x
O=S(=O)(Nc1ccccc1)c1cc(S(=O)(=O)Nc2ccccc2)c2cc(O)ccc2c1,x,-3,x
CC(=O)C1=C(O)C(=O)N(c2nc3ccccc3s2)C1c1ccccc1Cl (configuration not stated),x,8,x
COCC(O)CSCc1ccccc1 (configuration not stated),x,-17,x
O=C1OC(c2ccccc2)=C/C1=C/c1ccc(-c2ccc([N+](=O)[O-])cc2Br)o1,x,104*,x
Cc1ccc(CN2CCN(CC(=O)N3CCC(C(N)=O)CC3)C2=O)cc1,-1,5,70*
COCCOC(=O)C1=C(C)NC(=O)NC1c1ccc(Br)cc1 (configuration not stated),x,-5,x
O=C(CN1C(=O)/C(=C\c2ccccc2F)SC1=S)Nc1ccc(C(=O)O)cc1,x,53*,x
O=C(O)CCCCCN1C(=O)C(=O)/C(=C(/O)c2ccc([N+](=O)[O-])cc2)C1c1ccc2c(c1)OCO2 (configuration not stated),x,104*,x
O=C1C(=Cc2ccc(I)o2)C(=O)c2ccccc21,x,78*,x
O=C1/C(=C/c2ccc(Cl)cc2Cl)SC(=S)N1C1CCS(=O)(=O)C1 (configuration not stated),x,4,x
Cc1cccn2c(=O)c(/C=C3\SC(=S)N(Cc4ccco4)C3=O)c(NCCCn3ccnc3)nc12,x,62*,x
O=C1C(Cl)=C(N2CCCCC2)C(=O)N1c1ccccc1,-2,-6,-13
COC(=O)c1c(NC(=O)c2cccc(OC)c2)sc(C)c1C,x,13,x
CCOc1ccc(NC(=O)CC2S/C(=N\N=C(/C)c3ccc([N+](=O)[O-])cc3)NC2=O)cc1 (configuration not stated),x,3,x
SMILES,MKP-1 inh,HePTP inhibitor,Cdc25B inh
CC(Nc1ncnc2nc[nH]c12)c1ccccc1 (configuration not stated),5,-4,66*
CCN(CC)C(=O)c1cc2c(=O)n3cccc(C)c3nc2n1C,15,3,74*
Cc1ccc(NC(=O)COc2ccc(Cl)c(C)c2)c(Br)c1,x,-9,x
O=C(CCCN1C(=O)c2ccccc2C1=O)Nc1ccccc1C(=O)N1CCCCC1,x,78*,x
COc1ccc(C(=O)CSc2nnc(CNC(=O)c3ccc(OC)c(OC)c3)n2C)cc1,74*,5,-10
O=C(NC(=S)Nc1ccc(N2CCOCC2)c(Cl)c1)c1ccc(Cl)cc1,x,-10,x
O=C(O/N=C(/c1ccccc1)c1ccncc1)c1ccc(Br)cc1,x,6,x
COc1ccc(CNC(=O)C(=O)Nc2ccccc2F)cc1,x,9,x
CC(=O)N1c2ccccc2NC2=C(C(=O)CC(C)(C)C2)C1c1ccc(C#N)cc1 (configuration not stated),x,5,x
O=C(O)c1cccc2c1NC(c1cccc(Cl)c1Cl)C1CC=CC21 (configuration not stated),x,88*,x
COc1ccc(C(=O)N=Nc2c(O)n(CN(C)C)c3ccc(Br)cc23)cc1,x,87*,x
CC(C)OC(=O)c1cccc(C(=O)OCc2ccco2)n1,-22,1,-6
CCOC(=O)c1ccc(N2NC(=O)/C(=C/c3ccc(O)c(OCC)c3)C2=O)cc1,x,-6,x
COc1cc(/C=C2/C(=O)NN(c3ccc(Cl)cc3)C2=O)ccc1O,x,9,x
Cc1nn(-c2ccccc2)c(C)c1Sc1ccc(Cl)cc1,x,104*,x
CCOc1cc([N+](=O)[O-])cc(/C=C2\SC(=S)N(C)C2=O)c1O,x,66*,x
CCCOc1ccc(C(=O)Nc2ccc(C(C)CC)cc2)cc1 (configuration not stated),x,1,x
Cc1c(C(=O)Nc2ccc3oc(-c4ccc(Cl)cc4Cl)nc3c2)cccc1[N+](=O)[O-],x,11,x
CCC(C(=O)Nc1cc(C)cc(C)n1)c1ccccc1 (configuration not stated),x,5,x
CCOC(=O)COc1ccc(/C=N/NC(=O)COc2ccc([N+](=O)[O-])cc2)c(OCC(=O)OCC)c1,x,-2,x
CC(=O)N(Cc1ccncc1)c1cccc2ccccc12,x,-4,x
Cc1ccc([N+](=O)[O-])c2c1NC(c1ccc(Br)cc1)C1CC=CC21 (configuration not stated),x,8,x
Cc1cccc(NC(=O)c2ccccc2N)c1C,x,8,x
CCCCOc1ccc(/C=C2/C(=O)NN(c3ccc(C(=O)OCC)cc3)C2=O)cc1OC,x,-8,x
Cc1ccccc1C(=O)NN1C(=O)/C(=C/c2cccc(O)c2)SC1=S,x,-3,x
SMILES,MKP-1 inh,HePTP inhibitor,Cdc25B inh
Cc1nnc(SCC(=O)Nc2ccc3c(c2)C(=O)c2ccccc2C3=O)s1,x,-5,x
CCOc1cc(C=O)ccc1OCCN1CCOCC1,x,-12,x
COc1cc(C2SCC(=O)N2CCc2ccc(OC)c(OC)c2)ccc1O (configuration not stated),x,-12,x
C=CCOc1ccc(/C=C2/C(=O)NN(c3ccc(C(=O)OCC)cc3)C2=O)cc1OC,x,60*,x
COc1ccccc1C(=O)Nc1ncc(S(=O)(=O)c2ccc([N+](=O)[O-])cc2)s1,x,6,x
CC(C)(C)C(=O)c1sc(Nc2ccccc2)nc1N,85*,4,-13
O=C1/C(=C/c2cn(-c3ccccc3)nc2-c2ccco2)SC(=S)N1C1CCS(=O)(=O)C1 (configuration not stated),x,66*,x
COc1cccc(C2/C(=C(\O)c3ccccc3)C(=O)C(=O)N2CCCC(=O)O)c1 (configuration not stated),x,4,x
O=C(Nc1ccc(-c2nc3ccccc3s2)cc1)c1ccc(Cl)c([N+](=O)[O-])c1,x,2,x
CCOc1ccccc1/C=C1/C(=O)NN(c2ccc(C)c(Cl)c2)C1=O,x,69*,x
COc1ccc(Br)cc1/C=C/C(=O)Nc1cccc(C(F)(F)F)c1,x,-4,x
Cc1cc(C(=O)O)ccc1-n1c(C)ccc1C,30,104*,3
CCc1ccc(S(=O)(=O)Nc2ccc(NC(C)=O)cc2)cc1,x,103*,x
CN(C)/C=C/C=C/C=C1\CCC/C(=C\C=C\N(C)C)C1=O,x,-1,x
Cc1c(-c2ccc(Cl)cc2Cl)nc2ccccc2c1C(=O)O,x,-1,x
CCCCC/C(=N\NC(=O)c1cccnc1)c1ccccc1,x,0,x
COC(=O)c1ccc(/C=C2\C(=O)NC(=O)N(c3ccc(Br)cc3)C2=O)cc1,x,9,x
CN(/C=C/C=C1\CC/C(=C\C=C\N(C)c2ccccc2)C1=O)c1ccccc1,x,98*,x
Cc1cc(N)ccc1-n1c(C)ccc1C,3,8,2
O=C(O)c1ccc(-c2ccc(C=C3C(=O)c4ccccc4C3=O)o2)cc1Cl,x,52*,x
